The values that follow come from PubChem BioAssay AID651791 (National Center for Advancing Translational Sciences (NCATS), 2012).

The nature of the assay: InCell qHTS Assay for Inhibitors of the mTORC1 Signaling Pathway in MEF (Tsc2-/-, p53-/-) Cells: Hit Validation.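 Also: phospho-S6 Ser235/236 signal normalized to propidium iodide cell count per well; nearly all actives have a fitted effect of over 75% in size.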 As to conditions: phospho-rpS6 immunofluorescence, 24 h; activity change, negative = inhibition: at 38.3 µM (top of the series). Background: qHTS replaces the single test concentration by a dilution series.

Records with an inconclusive call do not appear. Calls follow the shape of the dose curve; as a rule, active = well fitted inhibition curve with a large enough effect; inconclusive = small, poorly fitted or top-dose-only effect; inactive = no such curve, though single readings can be large or run the other way.

In the case of `O=C(Nc1ccc(F)c(F)c1)c1ccc(F)c(S(=O)(=O)N2CCC3(CC2)OCCO3)c1`, the activity change, negative = inhibition is -100%.
Under `CCNS(=O)(=O)c1cc(-c2nnc(Nc3cccc(C(F)(F)F)c3)c3ccccc23)ccc1C` stands -100%; under `Nc1nnc(SCC(=O)Nc2cccc(F)c2)s1`, -100%; under `COc1ccc(C(C(=O)Nc2ccc(C(C)C)cc2)N(C)C(=O)Cc2cccs2)cc1` (stereo unspecified), -100%.
Under `CCn1c(CN2CCC(C)CC2)nc2cc(NC(=O)c3ccccc3[N+](=O)[O-])ccc21` stands -100%; under `COc1ccc(-n2ncc3c(NCCCOC(C)C)ncnc32)cc1`, -100%; under `O=C(NCCN1CCN(c2cccc(Cl)c2)CC1)Nc1ccccc1C(F)(F)F`, -100%.
Turning to `CC(C)(C)c1ccc(C(=O)Nc2nnc3n2CCS3)cc1`, the activity change, negative = inhibition was -100%.
On to `COc1ccccc1N=c1scc(-c2ccc(S(=O)(=O)N3CCCC3)cc2)n1C`, for which the activity change, negative = inhibition is -100%.
`O=C(CCCn1ccc2cc(S(=O)(=O)N3CCCC3)ccc21)NCc1ccc(Cl)cc1`: the activity change, negative = inhibition was -100%.
Under `CCOC(=O)C1CCN(c2cc3c(cc2NC(=O)c2ccccc2Cl)n(C)c(=O)n3C)CC1` stands -12.8%; under `CCCOc1cccc(C2c3c(-c4ccccc4O)n[nH]c3C(=O)N2Cc2ccco2)c1` (stereo unspecified), -100%; under `COc1ccc2c(CNCCc3cccs3)c(C(=O)O)n(Cc3ccc(F)cc3Cl)c2c1`, -100%.
Under `O=C1c2[nH]nc(-c3ccccc3O)c2C(c2ccc(Cl)cc2)N1CCc1ccccc1` (stereo unspecified) stands -21.4%; under `CCc1ccc(S(=O)(=O)N(C(=O)c2ccncc2)c2ccc3oc(C)c(C(=O)OC)c3c2)cc1`, -100%; under `CS(=O)(=O)N(CC(=O)NCCc1ccccc1)c1cc(C(F)(F)F)ccc1Cl`, -100%.
